TRPM1 prom inh: inhibitors of MITF-dependent TRPM1 promoter reporter, primary screen, cell-based, SK-MEL-5, single point, luciferase | SK-MEL-5 TRPM1 promoter luciferase, 24 h | inhibition, % at 12.5 µM | 0.83% of 330,000 active | AID 488899, 2010;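 active = mean inhibition across replicates of 60% or more, whatever share of single replicates reaches that level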
HIF-2a inh: HIF-2a reporter inhibitors, primary screen, luminescence, 786-0 RCC cells | 786-0 RCC cells HIF-2a reporter, luciferase luminescence, overnight | inhibition, % at 18.8 µM | 0.72% of 360,000 active;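 active = inhibition of the luminescence signal of 40% or more relative to plate controls, in a single-dose primary screen at 18.75 µM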
CF NFkB inh: inhibitors of PAF-induced NF-kB signaling, primary screen, cell-based, GFP fluorescence, uHTS | KKLEB NF-kB-GFP reporter, GFP fluorescence overnight | 0.86% of 360,000 active | AID 588850, 2011 | inhibition, % at 5 µM;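 active = at least 50% inhibition at 5 µM, scaled per plate between neutral and stimulator controls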;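 also: PAF is a Pseudomonas aeruginosa culture filtrate used as stimulus; plate controls were PAF-stimulated DMSO wells for no effect and unstimulated DMSO wells for full effect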
KKLEB tox: cytotoxicity in KKLEB CF airway cells, primary screen, cytotoxicity control for CF NF-kB inhibitor project, cell-based, uHTS, fluorescence assay plates; 0.36% of 360,000 active; AID 602141, 2011; KKLEB CF airway cells viability, ATPlite luminescence, overnight; hits give low values; cells stimulated with P. aeruginosa culture filtrate; activity change (cytotoxicity), % at 5 µM;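 active = corrected activity change at or below -50% at 5 µM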
Peg3 promoter: Peg3 promoter-driven luciferase inhibitors, primary screen, cell-based, HeLa, luciferase luminescence; HeLa PEG-Prom luciferase reporter, overnight; inhibition, % at 20 µM; 1.7% of 360,000 active;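 active = inhibition of at least 50% at 20 µM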
B2AR ag: beta2AR agonists driving receptor internalization, primary screen, cell-based, FAP fluorogen, flow cytometry; Beta-2 adrenergic receptor (Homo sapiens), P07550; AID 504454, 2011; 0.43% of 340,000 active; Am2.2-beta2AR cells; response, % (no concentration beside the values);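 active = response above a set limit, near 3 SD of response in nonfluorescent compounds, cut at about 42% in these data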
Target sequence (P07550 whole entry, looked up): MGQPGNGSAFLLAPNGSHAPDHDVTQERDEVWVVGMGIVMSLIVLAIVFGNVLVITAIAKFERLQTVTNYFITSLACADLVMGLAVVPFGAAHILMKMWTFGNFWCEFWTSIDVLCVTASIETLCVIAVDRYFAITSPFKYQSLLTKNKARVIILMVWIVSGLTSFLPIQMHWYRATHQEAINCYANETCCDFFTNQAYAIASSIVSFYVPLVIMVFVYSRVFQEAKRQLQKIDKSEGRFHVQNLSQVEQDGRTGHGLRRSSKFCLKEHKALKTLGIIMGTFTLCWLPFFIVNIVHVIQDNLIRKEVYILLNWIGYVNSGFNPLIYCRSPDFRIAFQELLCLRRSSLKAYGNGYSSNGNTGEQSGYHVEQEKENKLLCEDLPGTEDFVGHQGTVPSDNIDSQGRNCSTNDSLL
Mdm2-MdmX confirm: retested Mdm2-MdmX interaction blockers, confirmation, cell-based, luminescence, single concentration, set 2. shares compounds with HIF-2a inh. inhibition, % at 8 µM. AID 504601, 2011. 99% of 740 active. SaOS-2 split-luciferase Mdm2/MdmX complementation;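 active = mean inhibition of the luminescence signal across two replicates at or above 26 percent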
HIF-2a conf: HIF-2a reporter inhibitor retest, confirmation, luminescence, 786-0 RCC cells. shares compounds with HIF-2a inh. HIF-2a luciferase reporter luminescence, overnight. inhibition, % at 18.8 µM. 56% of 1,800 active;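 active = mean inhibition across four replicates of at least 40 percent at the single tested concentration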
HIF-1a cs: HIF-1a luciferase reporter signal reduction – MiaPaCa-2 cells, single concentration, counter-screen for HIF-2a inhibitor project, confirmation; MiaPaCa-2 HIF-1a luciferase reporter, desferoxamine, overnight; inhibition, % at 18.8 µM; 72% of 1,800 active; shares compounds with HIF-2a inh;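 active = mean inhibition of the reporter signal across four replicates at the single tested dose of 50% or more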
Active calls of the source: *. Hits are enriched below; roughly 2.8% of the tested compounds scored in any of these assays.

What do the screens show for `Cc1cc(NC(=O)c2ccccc2)c(Cl)cc1N`?
TRPM1 prom inh: 26; HIF-2a inh: 69*; CF NFkB inh: -8; KKLEB tox: 5; Peg3 promoter: -31; B2AR ag: -8; HIF-2a conf: 84*; HIF-1a cs: 59*

Results for CC(=O)C1(O)CCC2C3CC(C)C4=CC(=O)CCC4(C)C3CCC21C (stereo not drawn) ?
HIF-2a inh: 11; CF NFkB inh: 48; KKLEB tox: 16; Peg3 promoter: -1

What do the screens show for `COc1ccc(CS(=O)(=O)/C(Cl)=C(/Cl)C(=O)Nc2ccc(OC)nc2)cc1`?
TRPM1 prom inh: 94*; HIF-2a inh: 93*; CF NFkB inh: 88*; KKLEB tox: -86*; Peg3 promoter: 104*; B2AR ag: 48*; Mdm2-MdmX confirm: 103*

What do the screens show for `N#Cc1ccc(/C=C/C(=O)c2ccccc2)cc1`?
TRPM1 prom inh: 6; HIF-2a inh: 87*; CF NFkB inh: 17; KKLEB tox: 1; Peg3 promoter: 98*; B2AR ag: 19; HIF-2a conf: -63; HIF-1a cs: 65*

What do the screens show for `CN(CCC#N)c1ccc(C=C(C#N)c2ccc(Br)cc2)cc1`?
HIF-2a inh: -264; CF NFkB inh: -24; KKLEB tox: 2; Peg3 promoter: -238

Results for O=C(NCCN1CCOCC1)c1ccc2c(c1)N(Cc1ccccc1F)C(=O)c1ccccc1S2 ?
TRPM1 prom inh: 9; HIF-2a inh: 10; CF NFkB inh: 6; KKLEB tox: -3; Peg3 promoter: 2; B2AR ag: 5

Results for O=C1Nc2ccc(Br)cc2/C1=C/C(=O)c1ccc2c(c1)OCO2 ?
TRPM1 prom inh: 66*; HIF-2a inh: 45*; CF NFkB inh: 37; KKLEB tox: -10; Peg3 promoter: 53*; B2AR ag: 55*; HIF-2a conf: -33; HIF-1a cs: 95*

Results for O=C(N/N=C/c1ccc([N+](=O)[O-])s1)c1cccc(Br)c1 ?
TRPM1 prom inh: 82*; HIF-2a inh: 12; CF NFkB inh: -5; KKLEB tox: -1; Peg3 promoter: 40; B2AR ag: 1; Mdm2-MdmX confirm: 63*

How did O=C(Nc1cc(Cl)cc2c1-c1ccc(Cl)cc1C2O)C(Cl)Cl (stereo not drawn) do in these assays?
TRPM1 prom inh: 0; HIF-2a inh: 45*; CF NFkB inh: -63; KKLEB tox: 8; Peg3 promoter: 95*; B2AR ag: 24; HIF-2a conf: -79; HIF-1a cs: 72*

How did COCCNc1nc(Oc2cccc(F)c2)c2sccc2n1 do in these assays?
HIF-2a inh: 8; CF NFkB inh: 33; KKLEB tox: -14; Peg3 promoter: 7

What do the screens show for `CC(C)[C@H](N)C(=O)N[C@H]1CCC2C3CC=C4C[C@@H](O)CC[C@]4(C)C3CC[C@@]21C` (stereo partly drawn)?
HIF-2a inh: 55*; CF NFkB inh: 8; KKLEB tox: -72*; Peg3 promoter: 92*; HIF-2a conf: 2; HIF-1a cs: 90*

Screening data: PubChem BioAssay, several laboratories
